# Source: PubChem (Broad Institute)
# MITF TRPM1 HTS = increases MITF-driven TRPM1 promoter luciferase signal; actives 0.75% (n = 300,000); SK-MEL-5 TRPM1-promoter luciferase, 24 h; % of positive control, neutral wells = 0; activation, % at 12.5 µM;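 active means mean activation of at least 80% with every replicate also reaching 80%; inconclusive means mean reaches 80% but some replicate falls short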;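 further: 0% = neutral control wells and 100% = parthenolide positive control wells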
# esBAF inh = blocks esBAF chromatin remodeling in mouse ES cells. AID 602393. Bmi1-luciferase knock-in reporter, 24 h; 100% = twice the neutral-well signal. actives 2% (n = 350,000). reporter increase, % at 12.5 µM; in the data active means activation above about 40%; inconclusive means no clear call, values can overlap the other calls;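 further: 0% = median of the plate's neutral control wells and 100% = double that signal; a rise in the Bmi1 reporter signal indicates esBAF inhibition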
# EWS-Fli block = EWS/Fli transcriptional activity inhibition; A673 NR0B1-luciferase reporter, viability-normalised; inhibition, % at 12.6 µM; actives 0.67% (n = 350,000); AID 651661;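 active means mean inhibition of at least 50% after viability correction, with every replicate also passing that limit; inconclusive means mean reaches 50% but only one of two replicates passes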;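 further: firefly luciferase signal divided by Alamar Blue viability fluorescence both relative to DMSO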
# PAX8 reporter = PAX8 transcriptional activity inhibition | RMG-I TPO-luciferase reporter, SteadyGlo, 24 h | inhibition, % at 12.6 µM | actives 1.2% (n = 360,000);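 active means mean replicate inhibition at least 60% with every replicate also reaching 60%; inconclusive means only one of the two criteria is met; inactive means mean below 60% and not all replicates reaching 60%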;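 further: luciferase light reporting Pax8 driven TPO promoter activity; plate controls were median of neutral control wells for no effect and mitoxantrone controls for full effect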
# Wnt bcat act = activates Wnt/beta-catenin signaling in a reporter cell assay. activator, plate reader. activation, % at 9.35 µM. actives 1.2% (n = 300,000). AID 743398; in the data active means activation above about 30%, passing the limit was not always enough; inconclusive means no clear call, values can overlap the other calls;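 further: 0% = neutral control wells and 100% = positive control wells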
# MITF TRPM1 inh = reduces MITF-dependent TRPM1 promoter luciferase signal; inhibition, % at 12.5 µM; AID 488899; SK-MEL-5 TRPM1 promoter luciferase, 24 h; actives 0.83% (n = 330,000);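 active means mean inhibition across replicates of 60% or more, whatever share of single replicates reaches that level; inconclusive means some that reach 60%, reason not given; inactive means mean inhibition across replicates below 60%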
# Numbers without * were called inactive; ? = inconclusive; · = not tested or not shown. Shown are actives, neighbours in structure and some others; about 4% of the full set was active somewhere.
SMILES,MITF TRPM1 HTS,esBAF inh,EWS-Fli block,PAX8 reporter,Wnt bcat act,MITF TRPM1 inh
Cc1ccc(S(=O)(=O)N(C)C[C@H]2Oc3c(NC(=O)NC4CCCCC4)cccc3C(=O)N([C@@H](C)CO)C[C@@H]2C)cc1,·,2,1,-8,·,·
CN(C)CC(=O)N1CCCCN2[C@@H](CO)[C@H](c3ccc(/C=C/c4ccccc4)cc3)[C@@H]2C1,·,-1,23,67*,·,·
C[C@@H]1CCCCO[C@H](CN(C)Cc2ccccc2)[C@H](C)CN([C@H](C)CO)C(=O)c2cc(NC(=O)Nc3ccc(C(F)(F)F)cc3)ccc2O1,·,-7,27,107*,·,·
COc1ccc(NC(=O)N2CC(=O)N3[C@H](C2)[C@H](c2ccc(/C=C/c4ccccc4)cc2)[C@@H]3CO)cc1,·,·,-3,105*,·,·
CCc1ccc(C(=O)COC(=O)c2ccccc2OC)cc1,87*,·,-8,·,50*,-82
Cc1ccccc1S(=O)(=O)N1CC(=O)N2[C@H](CO)[C@H](c3ccc(C#CCC(C)C)cc3)[C@H]2C1,·,·,-1,66*,·,·
CC=Cc1ccc2n(c1=O)C[C@@H]1[C@@H](CO)[C@H](C(=O)NCc3ccccn3)[C@H]2N1CCC (mixture of isomers),·,2,0,-6,·,·
COc1ccc2c(c1)CCc1c(C(=O)NCc3ccco3)noc1-2,100*,42*,-93,·,21,-102
C/C(=N\O)c1cccc(Br)c1,11,-3,4,-5,0,-6
O=c1cc(O)c2sc(Nc3ccc(F)c(Cl)c3)nc2[nH]1,-30,·,28,74*,-2,30
O=C(C[C@H]1C=C[C@H](NC(=O)Cc2cccnc2)[C@@H](CO)O1)NCc1ccc2c(c1)OCO2,·,-3,1,7,·,·
CN(C)C(=O)[C@H]1[C@H](CO)[C@H]2Cn3c(ccc(C4=CCCCC4)c3=O)[C@@H]1N2Cc1cccnc1,·,2,3,·,·,·
O=C(NCC1CCCO1)c1c(O)c2ccccc2[nH]c1=O (stereo unspecified),·,51*,·,·,·,-45
Cc1noc(C)c1S(=O)(=O)Nc1ccc2c(c1)CC(=O)N([C@@H](C)CO)C[C@H](C)[C@@H](CN(C)Cc1ccc(-c3ccccc3)cc1)O2,·,0,8,·,·,·
Cc1noc(C)c1S(=O)(=O)Nc1ccc2c(c1)C(=O)N([C@@H](C)CO)C[C@H](C)[C@@H](CN(C)Cc1ccc(C(F)(F)F)cc1)OCCCC[C@@H](C)O2,·,11,·,72*,·,·
COc1cccc(NC(=O)Nc2ccccc2Br)c1,72,59*,·,-70,23,-70
Cc1ccc(S(=O)(=O)C=CS(=O)(=O)c2ccc(C)cc2)cc1,·,-8,38,47,-5,·
c1ccc(CSc2nc3ccccc3[nH]2)cc1,111*,-29,-58,-230,68*,-116
COc1cccc(NC(=O)N2[C@@H]3CNC[C@H]2C3c2ccc(-c3cccnc3)cc2)c1 (stereo partly specified),·,·,-1,·,·,·
O=C(N/N=C/c1ccc(O)cc1O)c1ccc(CN2C(=O)c3cccc4cccc2c34)cc1,-53,·,11,67*,-1,56
O=C(C[C@H]1C[C@@H]2c3cc(NC(=O)Nc4ccccc4F)ccc3O[C@@H]2[C@@H](CO)O1)NCc1cc(F)ccc1F,·,29,4,50,·,·
CN(C)c1ccc(C(C[N+](=O)[O-])c2c(N)n(C)c(=O)n(C)c2=O)c(F)c1C#N (stereo unspecified),-36,11,21,19,3,39
O=C(N/N=C/c1ccc[nH]1)c1cc2ccccc2cc1O,32,53*,-44,-110,8,-34
CCCN1C(=O)C(=O)N(CC(=O)c2cc(C)n(C3CC3)c2C)C1=O,89*,29,-41,-172,26,-87
Cc1ccc(NC(=O)CSc2nnc3ccccn23)c(Cl)c1,·,66*,-61,-127,1,·
SMILES,MITF TRPM1 HTS,esBAF inh,EWS-Fli block,PAX8 reporter,Wnt bcat act,MITF TRPM1 inh
CS(=O)(=O)c1ccc2nc(NC(=O)C3CC3)sc2c1,·,·,-4,-40,0,·
Nn1c(SCc2cccc(F)c2)nnc1-c1cccnc1,·,2,-6,-16,7,-4
CCOC(=O)C1CCCN(CCC(=O)Nc2ccc(C)c(C)c2)C1 (stereo unspecified),-5,-1,-4,2,0,7
CCC(=O)NC[C@H]1[C@@H](c2ccccc2)[C@H](CO)N1C(=O)C1CCC1,·,-8,-12,-5,·,·
C[C@@H]1CN([C@@H](C)CO)C(=O)c2cc(NC(=O)CCC(F)(F)F)ccc2O[C@@H](C)CCCCO[C@@H]1CN(C)CC1CCCCC1,·,-5,-2,-5,·,·
O=C(CCn1c(=O)oc2ccccc21)N1CCc2ccccc21,47,41*,·,-6,-4,-46
Nc1ccc2c(c1Br)Cc1ccccc1-2,-1,34,-24,-66,27,-1
c1ccc(N=Nc2ccc(C3=NCCO3)cc2)cc1,·,-36,43,-44,44*,·
CCOc1ccc(C(=O)N(CC)CC(=O)Nc2ccc3c(c2)OCCO3)cc1,·,?,-69,-142,-3,·
Cc1cc(C)cc(NC(=O)c2sc3nc(C)cc(C)c3c2N)c1,63,70*,-155,-154,11,-62
Cc1cccc2cc(/C=N/Nc3ccc(C(=O)O)cc3)c(Cl)nc12,153*,·,-84,-195,38*,-171
Cc1cc([N+](=O)[O-])ccc1NC(=O)c1csc(C)c1C,124*,·,-148,-219,22,-119
O=C(Nc1ccc(F)cc1)N1C[C@@H]2[C@H](c3ccccc31)[C@H](CO)N2C(=O)Cc1cccnc1,·,6,-12,-28,·,·
CO[C@@H]1CN(C)C(=O)c2cc(NS(=O)(=O)c3cn(C)cn3)ccc2OC[C@@H](C)N(CC2CC2)C[C@H]1C,·,-5,-1,·,·,·
COc1cc([N+](=O)[O-])ccc1-c1ccc(/C=C2\C(=O)ON=C2c2ccccc2)o1,-87,·,38,-28,-1,90*
O=S(=O)(c1ccc(Cl)s1)N1CCCc2cccc(O)c21,·,84*,·,-89,39*,-81
O=C(OCc1cc(=O)n2ccsc2n1)c1ccccc1O,?,74*,-9,·,-1,-81
O=C(c1ccc(NC(=O)C2(c3ccccc3)CCOCC2)cc1)N1CCOCC1,-4,·,·,·,·,8
O=C1CCCC2=C1C(c1ccc(Cl)cc1)n1c(s/c(=C\c3ccc4ccncc4c3)c1=O)=N2 (stereo unspecified),2,·,·,-21,36*,2
